Source: the supplement of paper PMC6555819

Each sequence was assayed on FXR:RXRa (NR concentration 270 nM, RXRa partner concentration 90 nM) (assay: PBM binding z-score (relative to random genomic background probes); higher = stronger binding; sequences stand for … in GC…GCGATTGACAGCGTAGAATGAAGG).
Outline: (§1)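 Binding z-scores take random background probes as their reference. They come from custom Agilent 4×180K protein-binding microarrays incubated 1 h with ligand-free nuclear receptor dimers, with antibodies against each partner (one per run) detecting binding. Scanned fluorescence was regression-normalized.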

In order of falling PBM binding z-score:
1. TAGCCAAGGTCATGCGGGCCAGTATAGTGTCGGC  7.03
2. TGTCAAAGTTCAAACGTAACGTAAGTATCCACAC  7.01
3. ACTTACGGGTCAACGAGGTTATATCACGCGTATA  6.93
4. GCTTACGGGTCAAAGGTTTTAGCATGAATAGAAT  6.63
5. TAGCCTAGGTCATGGGCCATTATACCACGCGAAC  4.64
6. CTTACAGGGTCAGCTAGGCCAGAGTAGGGACGGC  4.5
7. CATACAGGGTCAGCTAGGCCAGAGTGGGGACGGC  4.45
8. TAGCCTAGGTCATCCAGGGGCCAGTATAGAAAGC  4.4
9. ACTAGTTGGTCAGCAGAGGTCACACACAATTCGG  4.13
10. CCTACTGGGCCACGAAAGGTCATTGTTTCAGTGA  3.44
11. TCTGCTAGGTCAACGATGGTCAGCTGATCTGCTA  3.18
12. CGAACGAGGGCATGAGTTCATAGCAAATGCCGAT  2.26
13. TCTTGTAGATCAAAGGTTAAGAATGCCGAAGCCT  2.11
14. TAGCCTAGGTCAGATCGGGCTAGTATACGCTATA  1.81
15. TCTCAGAGGACACGAAGGTCAGAGCTTTCCAGAG  1.39
16. TGAATGAGGTTATAAGATCAGAGAACGTTGCAAA  1.28
17. TCATATAGGTAAAAAGTGAAAGTCGGTGTGGTAA  1.13
18. TCTATTATTTGAAGGGCAACCGACGAGTCCGTTT  1.12
19. TCTTGTAGATCAATAGAGGTTATGAAAGTGCGCT  0.99
20. TCATATAGGTAAACAGGAGAAAGTCCGTAAGTTA  0.871
21. ATCGAAAGTTCGAGGTGAGTATAGAGAAAGGGAA  0.831
22. TCATATACGTAAAGGTGAAAGTCGAACGATATGA  0.717
23. TCTTGTAGATCAATAGAGGTTAAGACAGTGCGCT  0.684
24. ATCACTAGGTAACAAGTTCAGTGAAAGAGAGGAC  0.674
25. TCTGCTAGGTCAGTTGGTCTGCTAACGAGCTGCC  0.643
26. TTATATAGGTAATACAGGTGAAAGTCGGCATCTA  0.622
27. TCTATTAGTTGAAGGGCAAGCGACGAGTCCGTTT  0.609
28. CGAACGAGGGCATGAGTTGATATCAAATGCCGAT  0.475
29. CGAACGAGGGCATGAGTTGATTGCAAATGCCGAT  0.319
30. CGAACTAGTTCATTGACAGGACAGTGAATAGTAA  0.24
31. CCAGACAGGTGAGAAGGTAACTCATCCTCGATTA  0.223
32. ATCTCTAGGTAAAAGATCAGTGAATCCCGAGGAT  0.18
33. ATCTCTAGGTAACGATAGTTCAGTGAATGCAAAT  0.157
34. GCTTGCAGGCCATTTGGGTCACTCAATGACGGGC  0.139
35. TCTTGCAGATCAACAGGAGGTTAAGAAAGATCGA  -0.0407
36. AGAGCGAGGGCAATGAGTTGATAGCACGGGTGGC  -0.116
37. CCGACTGGGGCACGGTTACCATAACGCACAGCCA  -0.15
38. GCGACTGGCGCATCAGCAGGTTACCATAACTTAA  -0.425
39. CGAACGAGCGCATGAGTTGATAGCAAATGCCGAT  -0.525

The sequences below were run on LXRa:RXRa (NR concentration 270 nM, RXRa partner concentration 90 nM) in the same assay as above.
Outline: as §1

In order of rising PBM binding z-score:
1. GCGACTGGCGCATCAGCAGGTTACCATAACTTAA  -0.781
2. CGAACGAGCGCATGAGTTGATAGCAAATGCCGAT  -0.575
3. ATCTCTAGGTAAAAGATCAGTGAATCCCGAGGAT  -0.223
4. AGAGCGAGGGCAATGAGTTGATAGCACGGGTGGC  -0.109
5. CCGACTGGGGCACGGTTACCATAACGCACAGCCA  -0.079
6. CCAGACAGGTGAGAAGGTAACTCATCCTCGATTA  0.195
7. GCTTGCAGGCCATTTGGGTCACTCAATGACGGGC  0.261
8. TCTGCTAGGTCAGTTGGTCTGCTAACGAGCTGCC  0.261
9. CGAACGAGGGCATGAGTTGATTGCAAATGCCGAT  0.271
10. CGAACGAGGGCATGAGTTGATATCAAATGCCGAT  0.326
11. CGAACTAGTTCATTGACAGGACAGTGAATAGTAA  0.585
12. TCATATAGGTAAACAGGAGAAAGTCCGTAAGTTA  0.628
13. TCTTGCAGATCAACAGGAGGTTAAGAAAGATCGA  0.769
14. ATCACTAGGTAACAAGTTCAGTGAAAGAGAGGAC  0.942
15. ATCGAAAGTTCGAGGTGAGTATAGAGAAAGGGAA  1
16. TCATATAGGTAAAAAGTGAAAGTCGGTGTGGTAA  1.01
17. TCTATTAGTTGAAGGGCAAGCGACGAGTCCGTTT  1.02
18. TAGCCTAGGTCAGATCGGGCTAGTATACGCTATA  1.03
19. TTATATAGGTAATACAGGTGAAAGTCGGCATCTA  1.12
20. TCATATACGTAAAGGTGAAAGTCGAACGATATGA  1.21
21. TGAATGAGGTTATAAGATCAGAGAACGTTGCAAA  1.23
22. TCTCAGAGGACACGAAGGTCAGAGCTTTCCAGAG  1.27
23. TCTATTATTTGAAGGGCAACCGACGAGTCCGTTT  1.55
24. TCTTGTAGATCAAAGGTTAAGAATGCCGAAGCCT  2.06
25. CGAACGAGGGCATGAGTTCATAGCAAATGCCGAT  2.23
26. TCTGCTAGGTCAACGATGGTCAGCTGATCTGCTA  2.66
27. CTTACAGGGTCAGCTAGGCCAGAGTAGGGACGGC  2.83
28. CATACAGGGTCAGCTAGGCCAGAGTGGGGACGGC  2.94
29. TCTTGTAGATCAATAGAGGTTAAGACAGTGCGCT  3.16
30. TAGCCTAGGTCATCCAGGGGCCAGTATAGAAAGC  3.37
31. TAGCCTAGGTCATGGGCCATTATACCACGCGAAC  3.37
32. TCTTGTAGATCAATAGAGGTTATGAAAGTGCGCT  3.56
33. GCTTACGGGTCAAAGGTTTTAGCATGAATAGAAT  4.06
34. ACTAGTTGGTCAGCAGAGGTCACACACAATTCGG  4.71
35. ATCTCTAGGTAACGATAGTTCAGTGAATGCAAAT  4.89
36. TAGCCAAGGTCATGCGGGCCAGTATAGTGTCGGC  4.97
37. ACTTACGGGTCAACGAGGTTATATCACGCGTATA  5.07
38. CCTACTGGGCCACGAAAGGTCATTGTTTCAGTGA  5.19
39. TGTCAAAGTTCAAACGTAACGTAAGTATCCACAC  6.81
